The list shows a part of the results. Values without a mark were called inactive. The source made the active and inactive calls. Rule as the data show it: active = response above about 24%; inactive = the rest.
assay: yeast V-ATPase proton pumping modulators, confirmation, S. cerevisiae, pH-sensitive GFP, second cherry-pick (AID 602197);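 also: plate controls were vehicle wells for no effect and positive control wells for full effect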; details: S. cerevisiae pHLuorin cytosolic pH, V-ATPase proton transport; at 10 µM; hits give high values

Compound | response
COc1cc2c(cc1/C=C1/NC(=O)N(c3ccccc3)C1=O)OCO2 | -0.72%
COC(=O)c1c(-c2ccc(C)cc2)csc1N | 0.92%
O=C(COC(=O)c1ccccc1Br)Nc1nnc(-c2ccccc2)o1 | 3.01%
O=C(C1=C[C@H](C2CC2)C[C@H](OCc2ccc(CO)cc2)O1)N1CCN(Cc2ccccc2)CC1 | 1.94%
Cc1cc(=O)[nH]c(N/N=C/c2c(C)nn(-c3ccccc3Cl)c2Cl)n1 | -0.02%
CC1=NN(c2ccc(Cl)c(C(=O)O)c2)C(=O)/C1=C/c1ccc(-c2ccccc2[N+](=O)[O-])o1 | 1.31%
CC(=O)N1CCC(N(C(=O)Nc2ccc(Cl)cc2)C(C)C)CC1 | 2.59%
COC(=O)COc1ccc2c(=O)c(Oc3ccccc3Br)coc2c1 | -1.59%
CCOC(=O)N1CCN(CC(=O)n2c(C)c(C)c3ccccc32)CC1 | 1.66%
COc1ccc(CCN2C(=O)N(c3ccc(OC)cc3)C(=O)C2CC(=O)Nc2ccc(OC)cc2)cc1 (centres undefined) | -1%
Nc1ccc(C(=O)NCc2ccccc2)cc1 | -2.67%
O=C(NC1CCN(Cc2ccccc2)CC1)c1cc(Br)c(Br)[nH]1 | 2.14%
COc1ccc(/C=N/NC(=O)c2cccc(C(F)(F)F)c2)cc1 | -3.87%
CCCc1cc(=O)[nH]c(SCc2ccc(C#N)cc2)n1 | 1.04%
CCOC(=O)Cn1c(-c2cccnc2Cl)nc2ccccc21 | 1.29%
CNC(=O)c1csc(Cc2c(Cl)sc3ccc(Cl)cc23)n1 | 2.33%
CCCCNc1ccc(C(=O)Nc2cccc(C)n2)cc1[N+](=O)[O-] | 2.43%
COc1ccc2nc(N3CCN(C(=O)c4ccc([N+](=O)[O-])o4)CC3)sc2c1 | 36% (active)
O=C(NCC1CCCCC1)c1cc(S(=O)(=O)N2CCCCC2)ccc1N1CCOCC1 | -0.11%
Cc1occc1C(=O)Nc1nnc(C2CCCCC2)s1 | 3.1%
CCc1ccc(CNC(=O)CCc2nc(-c3cccs3)no2)cc1 | 2.27%
OCc1nc(CO)n(Cc2ccccc2)n1 | -7.16%
O=C1Oc2ccccc2C(=O)/C1=C/c1ccccc1O | 91.4% (active)
COc1cccc(OC)c1C(=O)OCC(=O)/C(C#N)=C(\C)N | -0.01%
